The values that follow come from PubChem BioAssay.

Each structure is given as a SMILES string.

This assay is described as follows: small molecules captured by biotinylated probe aFGF10 – biochemical, small-molecule microarray, fluorescence 635/667, stem cell growth factor project, primary screen (AID 1071).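 Further: score merges 667 nm spot intensity and signal to noise from triplicate slides.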 Conditions: higher = more signal.
For the compound `CC(C)c1ccc(NN2C(C(O)C3CCCCC3)C=CC3C(=O)N(c4ccccc4)C(=O)C32)cc1` (stereo unspecified), the composite z-score worked out at 0.509.

As for `COc1ccc(C(=O)Nc2ccc(CN3C(=O)[C@]4(O[C@H](CC(=O)N(CCO)Cc5ccccc5)[C@@H]([Si](C)(C)c5ccc(OC)cc5)[C@@H]4C)c4ccccc43)cc2)cc1`, the composite z-score was 0.792.

As for `CCOC(=O)C=C1C[C@@H](c2cccc([N+](=O)[O-])c2)O[C@@H](c2cccc([N+](=O)[O-])c2)O1`, the composite z-score worked out at 0.432.

Regarding `CC[C@@H]1C=C(C(=O)O)[C@H](c2cccc(Cl)c2)N1S(=O)(=O)c1ccc(C)cc1`, the composite z-score is 0.516.

With `C=CCOC(=O)[C@H]1[C@@H]2C(=O)O[C@@H](c3ccccc3)[C@@H](c3ccccc3)N2[C@@H](c2ccc(OCCOC(=O)[C@@H]3C[C@@H]4C(=O)N[C@@H](Cc5ccccc5)C(=O)N4[C@@H]3c3ccc(O)cc3)cc2)[C@]12C(=O)Nc1ccc(I)cc12`, the composite z-score worked out at 0.449.

On to `COC(=O)C1=CC(c2ccc(CO)cc2)=CC(C2CC2)N(Cc2cc3c(cc2Br)OCO3)C=C1C(=O)OC` (stereo unspecified), for which the composite z-score was found to be 1.25.

The compound `O=C1O[C@H](c2ccccc2)[C@H](c2ccccc2)N2[C@H]1[C@@H](C(=O)O)[C@]1(C(=O)Nc3ccc(C#CC4(O)CCCCCC4)cc31)[C@H]2c1ccccc1OCCO` returned a composite z-score of 0.85.

`CCCCCCc1nc(-c2ccc(OC)nc2)c(C)c2c1[Si](C(C)C)(C(C)C)OC2` came in with a composite z-score of -0.234.

As to `[N-]=[N+]=NCc1ccccc1[C@H]1OC(c2ccc(OCCCO)cc2)=N[C@@]1(Cc1ccccc1N=[N+]=[N-])C(=O)N1CCOCC1`, the composite z-score was 0.383.

In turn, `C=CCOC(=O)[C@H]1[C@@H]2C(=O)O[C@@H](c3ccccc3)[C@@H](c3ccccc3)N2[C@@H](c2ccc(OCCOC(=O)[C@H]3C[C@H]4C(=O)NCC(=O)N4[C@H]3c3cccc(OCCO)c3)cc2)[C@]12C(=O)Nc1ccc(I)cc12` came in with a composite z-score of 0.589.

In turn, `COCCOC(=O)N1C(=O)[C@@]2(c3cc(C#CCNC(N)=O)ccc31)[C@H](C(N)=O)[C@H]1C(=O)O[C@H](c3ccccc3)[C@H](c3ccccc3)N1[C@@H]2c1ccc(O)cc1` yielded a composite z-score of 0.29.

In the case of `C=C1C(=O)C=C2CN(C(=O)c3ccccc3)[C@@](Cc3ccc(F)cc3)(C(=O)OC)[C@@H]12`, the composite z-score came to 1.12.

Compound `CC(C)(C)OC(=O)N1[C@@H](C=C(Br)Br)COC1(C)C` had a composite z-score of 0.348.

With `O=C1C[C@@](C(=O)NCC(F)(F)F)(c2ccc([N+](=O)[O-])cc2)[C@@H](c2ccc(CO)cc2I)N1CC12CC3CC(CC(C3)C1)C2`, the composite z-score worked out at 0.121.

`Cc1cccc([C@H]2C[C@H]3C(Br)=C[C@@]2(CO)C(=O)[C@]32CO2)c1` had a composite z-score of 0.0924.

In the case of `COC(=O)C(CC#Cc1ccc2c(c1)[C@]1(C(=O)N2)[C@H](c2ccccc2OCCO)N2[C@H](c3ccccc3)[C@H](c3ccccc3)OC(=O)[C@H]2[C@@H]1C(=O)N1CCN(c2ncccn2)CC1)C(=O)OC`, the composite z-score worked out at 0.431.

`O=C1NC(=O)C2C1C=CC(C(O)c1ccc(F)cc1)N2Nc1ccc(Cl)cc1Cl` (stereo unspecified) had a composite z-score of 0.336.

`C=CCOC(=O)[C@@H]1[C@H]2C(=O)O[C@H](c3ccccc3)[C@H](c3ccccc3)N2[C@H](c2ccc(OCCOC(=O)[C@@H]3C[C@@H]4C(=O)N[C@@H](CC(C)C)C(=O)N4[C@@H]3c3ccc(O)cc3)cc2)[C@@]12C(=O)Nc1ccc(I)cc12` had a composite z-score of 0.325.

Consider `COC(=O)c1ccc(OC)c(/C=C\CC(OC(=O)c2ccncc2)c2ccccc2)c1` (stereo unspecified), for which the composite z-score amounted to 0.257.

Compound `COC(=O)[C@@]1(Cc2ccc(F)cc2)[C@H]2c3cc(C(=O)N4CCCC4)n(CCSCCO)c3C[C@H]2CN1C(=O)c1ccccc1` gave a composite z-score of 0.359.

On to `Cc1c(NC(=O)/C(C#N)=C/C=C/c2ccc([N+](=O)[O-])cc2)c(=O)n(-c2ccccc2)n1C`, for which the composite z-score is 0.906.

`COc1ccc([Si](C)(C)[C@H]2[C@H](CC(=O)N(CCO)Cc3ccccc3)O[C@@]3(C(=O)N(Cc4cccc(N5CCCCC5=O)c4)c4ccccc43)[C@@H]2C)cc1` returned a composite z-score of 0.141.

Turning to `O=C1c2ccccc2[C@@]2(Cc3ccccc3N(CC(F)(F)F)C2=O)[C@H](c2ccc(CO)cc2)N1Cc1ccccc1`, the composite z-score stood at 0.316.

Compound `CC(C)C[C@@H]1NC(=O)[C@@H]2C[C@H](C(=O)NCCCCCNC(=O)CS)[C@H](c3ccc(O)cc3)N2C1=O` showed a composite z-score of -0.435.

Consider `COc1ccc(C(O)C2C=CC3C(=O)N(C)C(=O)C3N2Nc2ccccc2)cc1` (stereo unspecified), for which the composite z-score stood at 0.701.

Regarding `Cc1ccc(S[C@]2(C(=O)NCCN3CCOCC3)CC(=O)N(C(C)C)[C@@H]2c2ccc(CO)cc2I)cc1`, the composite z-score was -0.11.

The compound `COc1ccc([Si](C)(C)[C@H]2[C@H](CC(=O)N(CCO)Cc3ccccc3)O[C@@]3(C(=O)N(Cc4ccc(N5C(=O)c6cccc7cccc5c67)cc4)c4ccccc43)[C@@H]2C)cc1` gave a composite z-score of 0.479.

In turn, `COC(=O)[C@@]1(Cc2ccccc2)[C@H]2c3cc(C(=O)N(C)C)n(CCF)c3C[C@H]2CN1C(=O)c1ccccc1` displayed a composite z-score of 0.103.

In turn, `C=CCC(OC(C)=O)[C@@H]1[C@@H](N(Cc2ccc(-c3ccccc3)cc2)C(=O)Cc2ccc(OC)cc2)c2cc(OCCCO)ccc2N1C(=O)c1ccc2ccccc2c1` (stereo partly specified) showed a composite z-score of 0.269.

Turning to `C=C(C(=O)CC[C@@H](OC(=O)c1cccnc1)c1cccc(OCCO)c1)C(C)C`, the composite z-score was found to be 0.684.

For `CCCC=C(CCC)[C@@H](NC(=O)c1ccc(C(=O)OC)cc1)c1ccc(C(=O)OC)cc1`, the composite z-score was -0.327.

The compound `[N-]=[N+]=NCc1ccccc1C[C@]1(C(=O)N2CCCCC2)COC(c2ccc(OCCCO)cc2)=N1` came in with a composite z-score of 1.01.

As to `COC(=O)[C@@]1(Cc2ccc(F)cc2)[C@H]2c3cc(C(=O)N4CCCC4)n(Cc4ccc(OC(F)(F)F)cc4)c3C[C@H]2CN1C(=O)c1ccccc1`, the composite z-score was found to be 0.334.

Compound `Cc1ccc(S[C@]2(C(=O)NCc3ccccc3)CC(=O)N(Cc3ccccc3C(F)(F)F)[C@@H]2c2ccc(CO)cc2I)cc1` displayed a composite z-score of -0.655.

For the compound `COCCOC(=O)N1C(=O)[C@@]2(c3cc(C#CC4(O)CCCCCC4)ccc31)[C@H](C(N)=O)[C@H]1C(=O)O[C@H](c3ccccc3)[C@H](c3ccccc3)N1[C@@H]2c1ccc(OCCO)cc1`, the composite z-score worked out at 0.69.

With `OCCCc1cc[n+](Cc2cc3c(cc2Br)OCO3)cc1`, the composite z-score was -0.782.
